# Experimental data as given in PubChem BioAssay.
# Where “and” joins values, the source holds several entries; their conditions need not be identical. Identical values can stand only once. Records with an inconclusive call do not appear. Calls of active or inactive are those of the source. Cut-off read from the data, not from the text of the source, unless noted: active = inhibition above about 80%; inactive = the rest.
# Assays:
# [1] = growth inhibition of DIPG glioma cells, dose response, cell-based, SU-DIPG-XVII, MIPE5.0, CellTiter-Glo, qHTS (AID 1347060; cut-off not given, nearly all actives have AC50 up to about 26 µM); conditions: SU-DIPG-XVII viability, CellTiter-Glo ATP luminescence
# [2] = growth inhibition of DIPG glioma cells, dose response, cell-based, JHH-DIPG-1, MIPE4.0, CellTiter-Glo, qHTS (AID 1347062; cut-off not given, nearly all actives have AC50 up to about 27 µM;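 for AC50: cells exposed to compound for two days before readout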); conditions: JHH-DIPG-1 viability, CellTiter-Glo ATP luminescence
# [3] = SU-DIPG-XXV glioma cell viability, MIPE5.0 library, qHTS (AID 1347068; cut-off not given, nearly all actives have IC50 up to about 30 µM;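 for IC50: cells exposed to compound for 48 hours before viability readout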)
# [4] = LFS_MB_P medulloblastoma growth inhibition, cell-based, chromothripsis tumors, cisplatin or BGB combos (AID 1671449); conditions: LFS_MB_P medulloblastoma cells;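 note: cells exposed for 96 hours; 0% = vehicle DMSO and 100% = killing by high DMSO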
# [5] = HDN33 neuroblastoma growth inhibition, cell-based, chromothripsis tumors, cisplatin or BGB combos (AID 1671450); conditions: HDN33 neuroblastoma cells, stronger effect = higher value;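 note: cells exposed to compound for four days; 0% = vehicle DMSO and 100% = cell killing by high DMSO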
# [6] = ICB984 medulloblastoma cell growth inhibition, synergistic combos for chromothripsis tumors, cisplatin or BGB combos (AID 1671451; call rule not given here;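 note: cells exposed for 96 hours before readout; 0% = vehicle DMSO and 100% = killing by high DMSO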); conditions: ICB984 medulloblastoma cells, drug combinations, stronger effect = higher value
# [7] = LFS_MB_1R medulloblastoma cell growth inhibition, synergistic combos for chromothripsis tumors, cisplatin or BGB combos (AID 1671452); conditions: LFS_MB_1R medulloblastoma cells, stronger effect = higher value;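 note: cells exposed for 96 hours before readout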
# [8] = HTB85 osteosarcoma cell growth inhibition, synergistic combos for chromothripsis tumors, BGB or cisplatin IC20 combos (AID 1671453); conditions: HTB85 osteosarcoma cells, drug combinations, stronger effect = higher value;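 note: cells exposed for 96 hours before readout; 0% = vehicle DMSO and 100% = high DMSO killing control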
# [9] = CRL2098 osteosarcoma cell growth inhibition, synergistic combos for chromothripsis tumors, BGB or cisplatin IC20 combos (AID 1671454); conditions: CRL2098 osteosarcoma cells, drug combinations, stronger effect = higher value;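 note: cells exposed for 96 h before readout; 0% = vehicle DMSO and 100% = killing by high DMSO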
# [10] = HD-MB03 medulloblastoma cell growth inhibition, synergistic combos for chromothripsis tumors, BGB or cisplatin IC20 combos (AID 1671455; in the data active = inhibition above about 83%;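 note: 0% = vehicle DMSO and 100% = high DMSO as cytotoxic control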); conditions: HD-MB03 medulloblastoma cells, stronger effect = higher value
# [11] = UWB1.289 ovarian carcinoma cell growth inhibition, synergistic combos for chromothripsis tumors, BGB or cisplatin combos (AID 1671456); conditions: UWB1.289 ovarian carcinoma cells, stronger effect = higher value;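 note: cells exposed to compound for four days; 0% = vehicle DMSO and 100% = killing by high DMSO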
# [12] = LFS_MB_2R medulloblastoma cell growth inhibition, synergistic combos for chromothripsis tumors, cisplatin combos (AID 1671457); conditions: LFS_MB_2R medulloblastoma cells, stronger effect = higher value;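 note: cells exposed to compound for four days before readout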
# [13] = MDA-MB-436 breast carcinoma cell growth inhibition, synergistic combos for chromothripsis tumors, BGB or cisplatin combos (AID 1671458; call rule not given here;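 note: cells exposed for 96 hours; 0% = vehicle DMSO and 100% = killing by high DMSO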); conditions: MDA-MB-436 breast carcinoma growth inhibition, drug combinations, stronger effect = higher value
# [14] = UWB1.289_BRCA1 ovarian cancer growth, cell-based, BGB or cisplatin combinations (AID 1671459); conditions: UWB1.289 BRCA1 ovarian carcinoma, drug combinations, stronger effect = higher value
# [15] = human astrocyte viability loss, single and combined drugs, cytotoxicity control for chromothriptic childhood tumor combination screen, cell-based, BGB or cisplatin IC20 combos (AID 1671460); conditions: Human astrocytes, drug combinations, stronger effect = higher value;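 note: cells exposed to compounds for 96 hours before viability readout; 0% = vehicle and 100% = killing control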
# [16] = growth inhibition of BT084 medulloblastoma cells, cell-based, ICGC_MB145, cisplatin and BGB IC40 combos (AID 1671461); conditions: drug combinations, stronger effect = higher value;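 note: cells exposed to drugs for 96 hours; 0% = vehicle DMSO and 100% = high DMSO full killing control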
# [17] = growth inhibition of RCMB18 medulloblastoma cells, cell-based, cisplatin and BGB IC40 combos (AID 1671462); conditions: stronger effect = higher value;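 note: cells exposed to compound for four days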
# [18] = growth inhibition of CRL1545 osteosarcoma cells, cell-based, cisplatin and BGB IC20 combos (AID 1671464); conditions: stronger effect = higher value;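 note: cells exposed to compound for 96 hours before readout; 0% = vehicle DMSO and 100% = high DMSO killing control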
# [19] = differential killing of epithelial or mesenchymal cells, primary screen, imaging, PC-3E GFP, TEM4-18 mCherry, co-culture (AID 1345086;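 active = compounds killing one labelled cell type while sparing the other, by normalised counts and ratio limits, not self-fluorescent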;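 note: cells exposed to compound for 72 h before imaging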;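 for red/green cell ratio (normalised): normalised mesenchymal count divided by normalised epithelial count so high means epithelial killing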); conditions: imaging cell counts, at 1 µM
# [20] = tested on: Aerobactin synthetase IucA (Klebsiella pneumoniae); experiment: IucA aerobactin synthetase inhibitors, biochemical, Tocris library, absorbance (AID 1345561; call rule not given here;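 note: 100% = enzyme without compound and 0% = no enzyme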); conditions: purified IucA enzyme assay, absorbance (OD) read-out; stronger effect = lower value;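 tested at 8 µM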
# [21] = measured here: combination with BGB IC40, at 0.05 µM
# [22] = measured here: with BGB IC20 combination, at 0.5 µM
# [23] = measured here: with cisplatin IC20 combination, at 0.5 µM
# [24] = measured here: combination with cisplatin, at 0.5 µM
# [25] = measured here: combination with cisplatin, at 5 µM
compound,measurement,setting,value
C=C1/C(=C\C=C2/CCC[C@]3(C)[C@@H]([C@H](C)CCCC(C)(C)O)CC[C@@H]23)C[C@@H](O)C[C@@H]1O,outcome,[1],inactive
same,AC50,[2],2.35 µM (active)
same,IC50,[3],23.5 µM (active)
CCC(=O)NS(=O)(=O)c1ccc(-c2c(-c3ccccc3)noc2C)cc1,outcome,[1],inactive
same,outcome,[3],inactive
CO[C@H]1O[C@@H]2O[C@@]3(C)CC[C@H]4[C@H](C)CC[C@@H]([C@H]1C)[C@@]24OO3,outcome,[1],inactive
same,outcome,[2],inactive
same,outcome,[3],inactive
CO[C@H]1C=CO[C@@]2(C)Oc3c(C)c(O)c4c(O)c(c5c(nc6cc(C)ccn65)c4c3C2=O)NC(=O)C(C)=CC=C[C@H](C)[C@H](O)[C@@H](C)[C@@H](O)[C@@H](C)[C@H](OC(C)=O)[C@@H]1C,inhibition,"[4]; at 0.5 µM, stronger effect = higher value",-25.7% (inactive) and 0.03% (inactive)
same,inhibition,"[4]; measured here: combination with BGB IC20, at 0.005 µM",-21% and -12.6%
same,inhibition,"[4]; measured here: combination with BGB IC40, at 0.005 µM",-15.4% and -21%
same,inhibition,[4]; [21],-19.4% and -36.7%
same,inhibition,"[4]; measured here: combination with cisplatin, at 0.5 µM, stronger effect = higher value",-19.3% and -0.506%
same,inhibition,"[4]; measured here: combination with cisplatin, at 5 µM, stronger effect = higher value",-24.8% and 7.24%
same,inhibition,"[5]; BGB combo, at 5 µM",-5.62% and -13.7%
same,inhibition,[5]; at 0.5 µM,-1.69% (inactive) and -3.15% (inactive)
same,inhibition,"[5]; cisplatin combo, at 5 µM",-20.9% and -12.7%
same,inhibition,[5]; [22],24.2% and -1.36%
same,inhibition,[5]; [23],-2.79% and 1.82%
same,inhibition,"[5]; single agent, at 5 µM",-32.3% and -1.92%
same,inhibition,"[6]; BGB IC20 combo, at 0.005 µM",0.503% and -4.57%
same,inhibition,"[6]; BGB IC40 combo, at 0.005 µM",18.5% and -33.7%
same,inhibition,"[6]; BGB IC40 combo, at 0.05 µM",-2.72% and 6.47%
same,inhibition,[6]; at 0.5 µM,-25.8% (inactive) and -13.5% (inactive)
same,inhibition,"[6]; cisplatin combo, at 0.05 µM",-2.72% and 3.11%
same,inhibition,"[6]; cisplatin combo, at 0.5 µM",-37.2% and -4.35%
same,inhibition,"[6]; cisplatin combo, at 5 µM",-14.1% and -11.2%
same,inhibition,"[6]; measured here: 5 uM single agent, at 5 µM",-18.1% and 0.267%
same,inhibition,[7]; at 0.5 µM,17.8% (inactive) and -17.4% (inactive)
same,inhibition,[7]; [21],-4.04% and -14.4%
same,inhibition,[7]; [24],-10.1% and -31.8%
same,inhibition,[7]; [25],-6.72% and -38.3%
same,inhibition,[8]; at 0.5 µM,-5.41% (inactive) and -9.58% (inactive)
same,inhibition,"[8]; measured here: with BGB IC20, at 0.5 µM",-40.5% and -14.9%
same,inhibition,"[8]; measured here: with BGB IC20, at 5 µM",-22.4% and -7.39%
same,inhibition,"[8]; measured here: with cisplatin IC20, at 0.5 µM",16.5% and -6.9%
same,inhibition,"[8]; measured here: with cisplatin IC20, at 5 µM",10.3% and 21%
same,inhibition,"[8]; single agent, at 5 µM",-1.97% and 12.2%
same,inhibition,[9]; at 0.5 µM,-18.8% (inactive) and -34.3% (inactive)
same,inhibition,"[9]; measured here: combination with BGB at IC20, at 0.5 µM",-28.7% and -29%
same,inhibition,"[9]; measured here: combination with cisplatin at IC20, at 0.5 µM",-10.1% and -43.6%
same,inhibition,[10]; at 0.5 µM,-6.38% (inactive) and 5.86% (inactive)
same,inhibition,"[10]; measured here: combo with BGB at IC20, at 0.5 µM",-2.33% and 1.22%
same,inhibition,"[10]; measured here: combo with cisplatin at IC20, at 0.5 µM",-9.26% and 19.1%
same,inhibition,[11]; at 0.5 µM,4.48% (inactive) and 6.54% (inactive)
same,inhibition,"[11]; measured here: inhibition with BGB combination, at 0.05 µM",-18.6% and -11.7%
same,inhibition,"[11]; measured here: inhibition with cisplatin combination, at 0.05 µM",-10.6% and 10.3%
same,inhibition,[12]; at 0.5 µM,-17.5% (inactive) and -15.1% (inactive)
same,inhibition,[12]; [24],-7.91% and -17.1%
same,inhibition,[12]; [25],-18% and -13.3%
same,inhibition,[13]; at 0.5 µM,-11.8% (inactive) and -3.37% (inactive)
same,inhibition,"[13]; measured here: BGB combination, at 0.5 µM",-0.535% and -8.79%
same,inhibition,"[13]; measured here: BGB combination, at 5 µM",-3.41% and -15.2%
same,inhibition,"[13]; measured here: cisplatin combination, at 0.5 µM",-30.7% and -0.606%
same,inhibition,"[13]; measured here: cisplatin combination, at 5 µM",-23.7% and -8.55%
same,inhibition,"[14]; BGB combination, concentration series, at 5 µM",3.57% and 12%
same,inhibition,[14]; at 0.5 µM,6.89% (inactive) and 6.14% (inactive)
same,inhibition,"[14]; cisplatin combination, concentration series, at 5 µM",5.53% and -6.86%
same,inhibition,[15]; at 0.5 µM,-8.79% (inactive) and -10.8% (inactive)
same,inhibition,"[15]; measured here: combo with BGB IC20, at 0.5 µM",-1.97% and -5.46%
same,inhibition,"[15]; measured here: combo with cisplatin IC20, at 0.5 µM",-27% and -10.4%
same,inhibition,[16]; at 0.5 µM,-17.7% (inactive) and -11.5% (inactive)
same,inhibition,"[16]; cisplatin combination, at 0.5 µM",-34% and -17.3%
same,inhibition,"[16]; cisplatin combination, at 5 µM",-37% and 5.08%
same,inhibition,"[16]; measured here: BGB IC40 combination 0.05 uM, at 0.05 µM",-7.06% and 28.8%
same,inhibition,"[16]; single agent, at 5 µM",-13.3% and -9.78%
same,inhibition,[17]; at 0.5 µM,-1.81% (inactive) and -2.64% (inactive)
same,inhibition,"[17]; cisplatin combo, at 5 µM",-11.2% and 11.2%
same,inhibition,"[17]; measured here: BGB IC40 combination, at 0.05 µM",12.8% and 1.86%
same,inhibition,[17]; [24],-36.9% and 15.4%
same,inhibition,"[17]; single agent, at 5 µM",-12% and -2.61%
same,inhibition,[18]; at 0.5 µM,8.59% (inactive) and -15.2% (inactive)
same,inhibition,[18]; [22],-1.52% and -4.42%
same,inhibition,[18]; [23],13.6% and -22.6%
same,inhibition,"[18]; single agent, at 0.05 µM",15.1% and 18%
same,inhibition,"[18]; single agent, at 5 µM",-31.6% and 28.6%
CN(C)CC/C=C1/c2ccccc2COc2ccccc21,red/green cell ratio (normalised),"[19]; actives lie on both sides, counts scaled to control wells, 1 = unselective",1.04 (inactive)
same,normalised cell number,[19]; measured here: epithelial PC-3E GFP cell survival,1.34
same,normalised cell number,[19]; measured here: mesenchymal TEM4-18 mCherry cell survival,1.4
same,remaining activity,[20],123% (inactive)
COc1cc(N)c(Cl)cc1C(=O)N[C@@H]1CCN(CCCOc2ccc(F)cc2)C[C@@H]1OC,remaining activity,[20],111% (inactive)
CN1[C@@H](CC(=O)c2ccccc2)CCC[C@H]1C[C@H](O)c1ccccc1,remaining activity,[20],122% (inactive)
CC(=O)SCC(Cc1ccccc1)C(=O)NCC(=O)OCc1ccccc1 (stereo not given),outcome,[1],inactive
same,AC50,[2],0.469 µM (active)
same,outcome,[3],inactive
CC[C@]1(O)CC2CN(CCc3c([nH]c4ccccc34)[C@@](C(=O)OC)(c3cc4c(cc3OC)N(C)[C@H]3[C@@](O)(C(N)=O)[C@H](O)[C@]5(CC)C=CCN6CC[C@]43[C@@H]65)C2)C1 (stereo not given in full),AC50,[2],0.0469 µM (active)
CCCCC[C@H](O)/C=C/[C@H]1[C@H](O)CC(=O)[C@@H]1CCCCCCC(=O)O,remaining activity,[20],115% (inactive)
same,outcome,[1],inactive
same,outcome,[2],inactive
same,outcome,[3],inactive
